Bioassay records: PubChem, Broad Institute
Not all results are given here.
aSyn 5UTR act: Activators working through SNCA 5'UTR binding (MLPCN); 300,000 compounds, 7.1% hits; alpha-synuclein 5'UTR reporter, activators screen; AID 1814; activity score, % (tested at 7.5 µM), hits read low; in the data active = activity score below about -60%
Starred values were filed as active, the others as inactive.

SMILES | aSyn 5UTR act
COc1ccc(-n2nc3cc(C)c(NC(=O)CC(C)C)cc3n2)cc1 | -123.3*
CCc1nnc(NC(=O)CSc2ccc(-c3nc4ccc(C)cc4[nH]3)cn2)s1 | -159.2*
CC(C)c1ccc(-c2nnc(N)s2)cc1 | -101.9*
CCOc1ccc(NC(=O)c2ccccc2-c2ccccc2C(=O)O)cc1 | -62.8*
CC(C)(C)c1ccc(OCC(O)CN2CCOCC2)cc1 (stereo not drawn) | -119.5*
Cn1c(=O)c2c(nc(SCCN3CCOCC3)n2Cc2ccc(F)cc2)n(C)c1=O | -129.8*
COc1cc(NC(=O)c2ccc([N+](=O)[O-])o2)ccc1NC(=O)c1cccs1 | -82.2*
Cc1cc(/C=N/NC(=O)c2cccc(F)c2)c(C)n1-c1ccccc1 | -152.2*
O=C(CCn1nnc2ccccc21)N1CCN(c2ccccc2)CC1 | -118.9*
c1ccc(Sc2ncnc3c2oc2ccccc23)nc1 | -194.6*
Cc1nnc(SCC(=O)c2cc(C)n(C3CC3)c2C)s1 | -146.5*
CC1(C)Cc2c(c(N3CCOCC3)nc3sc4c(NCc5ccccc5)nnnc4c23)CS1 | 68.2
O=C(Nc1ccc(F)cc1F)Nc1csc2ccccc12 | -66.7*
CCN(c1ccccc1)S(=O)(=O)c1ccc(C(=O)Nc2nnc(C3CC3)o2)cc1 | 70.5
COc1ccc(-c2cc(C(=O)Nc3cccc(Cl)c3)no2)cc1 | -265.6*
c1ccc(N2CCN(c3ccccc3)C2c2cccs2)cc1 | -108.3*
CCN(CC)S(=O)(=O)c1ccc(N2CCOCC2)c(NC(=O)c2cc([N+](=O)[O-])ccc2Cl)c1 | -164.0*
CN(C)S(=O)(=O)c1ccc(C(=O)Nc2nc(-c3cccs3)cs2)cc1 | -99.3*
BrC(=C\c1ccccc1)/C=N/Nc1nc2ccccc2[nH]1 | -158.4*
O=C(/C=C/c1ccccc1)Nc1ccc(CN2CCOCC2)cc1 | -87.5*
CN1/C(=C/C(=O)c2ccc(Cl)cc2)Sc2cc3c(cc21)OCO3 | -160.1*
COc1ccc2nc(NCc3ccccc3)[nH]c2c1 | -80.0*
Cn1nccc1C(=O)OCC(=O)Nc1nc(-c2ccccc2)cs1 | -126.1*
CCc1nc(SCc2ccc(OCC(C)C)cc2)n[nH]1 | -102.1*
O=C(COc1ccccc1)Nc1nc2ccccc2[nH]1 | -150.3*
SMILES | aSyn 5UTR act
Cc1noc(C)c1COc1ccc(CC(=O)NCc2ccccc2)cc1 | 71.9
CCS(=O)(=O)c1ccc2oc(Nc3ccccc3C)nc2c1 | -121.9*
O=C(NNC(=O)c1ccccc1OCc1ccccc1)c1ccccc1O | 64.9
COc1ccc(S(=O)(=O)N2Cc3ccccc3CC2C(=O)Nc2nccs2)cc1 (stereo not drawn) | -157.6*
COCCn1c(C)cc(C(=O)COC(=O)c2cncc(Br)c2)c1C | -121.4*
CCOc1ccc(N=C/C=C/c2ccccc2)c(O)c1 | -67.4*
Nc1nonc1-n1nnc(C(=O)N/N=C/c2ccc(OCc3ccccc3F)cc2)c1CN1CCCCC1 | -111.3*
O=C(/C=C/Nc1ccccc1Br)c1ccccn1 | 114.3
COc1ccc(-c2ccc(OC)cc2)cc1 | -120.3*
CCCCN=Cc1sc2ccc(OCC)cc2c1O | -72.5*
CCC(C)NC(=O)/C=C1\Sc2ccccc2NC1=O (stereo not drawn) | -74.5*
COc1ccc(C(=O)Nc2nnc(SCC(=O)NC3CCCC3)s2)c(OC)c1 | 58.1
CCOc1ncccc1C(=O)Nc1ccc2nc(C)sc2c1 | -74.6*
CC1(C)CC(=O)c2cnc(N3CCc4ccccc4C3)nc2C1 | -217.8*
COc1ccc(C2=NCN(c3ccc(C)cc3)C(=S)N2)cc1 | -138.1*
Oc1c(C=Nc2ccc(Cl)cn2)sc2ccccc12 | -180.0*
O=C(Nc1ccc(S(=O)(=O)N2CCOCC2)cc1)c1cc([N+](=O)[O-])ccc1Cl | -66.9*
CCN(CC)S(=O)(=O)c1cccc(-c2nc3n(n2)Cc2ccccc2-3)c1 | -86.2*
CC(=O)CCSc1ncnc2sc(-c3ccccc3)cc12 | -173.5*
COc1ccc(C)cc1NC(=O)CSc1nnc(-c2ccc(C)cc2)o1 | -108.8*
CN(C)c1ccc(N/C=C/C(=O)c2ccco2)cc1 | -105.1*
C/C(=N\Nc1cc(Cl)nc(C)n1)c1ccccc1 | -142.0*
Nc1nc2c(s1)CCc1c-2cnn1-c1ccccc1 | -79.7*
Cc1cc(C(=O)Nc2ccc(Cl)cc2)c(C)n1-c1ccccc1 | 86.6
Cc1ccc(S(=O)(=O)Oc2ccc(C)cc2/C=N/N=C2\NC(=O)C(C)S2)cc1 (stereo not drawn) | -66.2*
SMILES | aSyn 5UTR act
Brc1ccc(NC2=Nc3ccccc3CC2)cc1 | -172.0*
N/C(=N\OC(=O)/C=C/c1ccccc1)c1ccncc1 | -133.0*
COc1ccc(OCc2cccc(C(=O)Nc3ccc(CN4CCCCC4)cc3)c2)cc1 | -112.0*
O=C(Nc1ccc(Cl)c(Cl)c1)Nc1ccon1 | -69.4*
O=C(Cc1ccc(Cl)cc1)Nc1ccc(-c2cc3ccccc3oc2=O)c(Cl)c1 | 96.1
CSc1cccc(NC(=O)Nc2ccc(Cl)cc2)c1 | -96.5*
COc1ccccc1/C=C/C(=O)c1ccccc1 | -154.9*
